Assay [1] deals with Vero E6 infected with SARS-CoV-2. The experiment in a line: morphology score (similarity to uninfected cells); higher = more like uninfected cells. Particulars: 24 h.
Assay [2] shares this test system. The experiment in a line: SARS-CoV-2 infection rate relative to infected DMSO; higher = more infection, active = 60 or less. Particulars: 24 h.

We go through 28 molecules from the supplement of paper PMC13380429.

Molecule `c1coc(CNc2ncnc3[nH]cnc23)c1` [kinetin] (10 µM) returned a morphology score in assay [1] of 0.0735. In addition, the SARS-CoV-2 infection rate in assay [2] is 104% (inactive).

Take `CCCC[C@@H](NC(=O)[C@@H](Cc1cn(C(=O)OC)c2ccccc12)NC(=O)[C@H](CC(C)(C)C)NC(=O)N1[C@H](C)CCC[C@@H]1C)C(=O)O` (10 µM): in assay [1], the morphology score was 0.0975. The SARS-CoV-2 infection rate in assay [2] was 104% (inactive).

In assay [1], `CNC(=N)NC(=O)Nc1c(C)cccc1C` [lidamidine] (10 µM) came in with a morphology score of -0.327. Moreover, the SARS-CoV-2 infection rate in assay [2] was 118% (inactive).

The molecule `NCCS` [cysteamine] (10 µM) gave a morphology score in assay [1] of -0.0321. Moreover, the SARS-CoV-2 infection rate in assay [2] is 112% (inactive).

Molecule `CC(C)(C)C(=O)OCOC(=O)[C@@H]1N2C(=O)[C@@H](NC(=O)[C@H](N)c3ccccc3)[C@H]2SC1(C)C` [pivampicillin] (10 µM) came in with a morphology score in assay [1] of 0.0461. In assay [2], the SARS-CoV-2 infection rate was 106% (inactive).

In assay [1], `CCOC(=O)N1c2ccc(C(F)(F)F)cc2[C@@H](N(Cc2cc(C(F)(F)F)cc(C(F)(F)F)c2)C(=O)OC)C[C@H]1CC` (10 µM) showed a morphology score of 0.259. The SARS-CoV-2 infection rate in assay [2] is 93% (inactive).

`Cc1ccc(=O)n(-c2ccc(O)cc2)c1` (10 µM) returned a morphology score in assay [1] of -0.0543. Further, the SARS-CoV-2 infection rate in assay [2] is 94.5% (inactive).

For `CC(O)CN1CCN(CC(=O)[O-])CCN(CC(=O)[O-])CCN(CC(=O)[O-])CC1.[Gd+3]` (stereo unspecified) [gadoteridol] (10 µM), the morphology score in assay [1] was -0.0781. Further, the SARS-CoV-2 infection rate in assay [2] was 108% (inactive).

Take `CN(C)Cc1cccc(N/C(=C2\C(=O)Nc3cc(C(N)=O)ccc32)c2ccccc2)c1` (10 µM): in assay [1], the morphology score is -0.132. In assay [2], the SARS-CoV-2 infection rate is 120% (inactive).

In assay [1], `CC1(C)S[C@@H]2[C@H](NC(=O)[C@H](NC(=O)N3CCN(S(C)(=O)=O)C3=O)c3ccccc3)C(=O)N2[C@H]1C(=O)O` [mezlocillin] (10 µM) displayed a morphology score of 0.0709. Besides, the SARS-CoV-2 infection rate in assay [2] was 97% (inactive).

Molecule `CC(=O)Oc1cc2c(s1)CCN(C(C(=O)C1CC1)c1ccccc1F)C2` (stereo unspecified) [prasugrel] (10 µM) came in with a morphology score in assay [1] of 0.0783. Also, the SARS-CoV-2 infection rate in assay [2] is 108% (inactive).

In assay [1], `COc1ccc(O)cc1` [mequinol] (10 µM) showed a morphology score of -0.0349. The SARS-CoV-2 infection rate in assay [2] was 105% (inactive).

`CC(C)C[C@H](NC(=O)CNC(=O)c1cc(Cl)ccc1Cl)B1OC(=O)C(CC(=O)O)(CC(=O)O)O1` (0.833333 µM) yielded a morphology score in assay [1] of -0.0464. Further, the SARS-CoV-2 infection rate in assay [2] was 108% (inactive).

`NS(=O)(=O)c1ccc(-n2nc(C(F)(F)F)cc2-c2ccc(Cl)cc2)cc1` (10 µM) showed a morphology score in assay [1] of 0.0527. Moreover, the SARS-CoV-2 infection rate in assay [2] is 106% (inactive).

In assay [1], `CN(Cc1ccccc1)C(=O)[C@H](Cc1ccc2ccccc2c1)NC(=O)[C@@H]1C[C@@H](O)CN1C(=O)c1cn(C)c2ccccc12` (10 µM) displayed a morphology score of 0.179. Besides, the SARS-CoV-2 infection rate in assay [2] was 104% (inactive).

With `Cc1cc(C(C)(C)CC(C)(C)C)ccc1OCCOCC[N+](C)(C)Cc1ccccc1` [methylbenzethonium-chloride] (10 µM), the morphology score in assay [1] was -0.0681. Further, in assay [2], the SARS-CoV-2 infection rate was 101% (inactive).

`CCN(CC)CCNC(=O)c1cc(S(C)(=O)=O)ccc1OC` [tiapride] (10 µM) yielded a morphology score in assay [1] of 0.0888. The SARS-CoV-2 infection rate in assay [2] is 98% (inactive).

On to `CO[C@@H]1[C@H](O)[C@@H](CO)O[C@H]1n1cnc2c(NC3CCCCC3)ncnc21` (10 µM), for which the morphology score in assay [1] is -0.0183. Moreover, in assay [2], the SARS-CoV-2 infection rate was 108% (inactive).

`CN(C)CCOC(c1ccccc1)c1ccccc1.Cn1c(=O)c2[nH]c(Cl)nc2n(C)c1=O` [dimenhydrinate] (10 µM) registered a morphology score in assay [1] of -0.0688. In addition, in assay [2], the SARS-CoV-2 infection rate is 110% (inactive).

Molecule `COCCNC(=O)Cn1cnc([N+](=O)[O-])n1` [sanazole] (10 µM) had a morphology score in assay [1] of 0.122. The SARS-CoV-2 infection rate in assay [2] is 93% (inactive).

In turn, `O=C(O)c1cn(-c2ccc(F)cc2)c2cc(N3CCNCC3)c(F)cc2c1=O` [sarafloxacin] (10 µM) came in with a morphology score in assay [1] of 0.213. Moreover, in assay [2], the SARS-CoV-2 infection rate is 93% (inactive).

As for `C=CC(=O)Nc1cccc(Oc2nc(Nc3ccc(N4CCN(C)CC4)cc3)nc3ccsc23)c1` [olmutinib] (0.833333 µM), the morphology score in assay [1] is -0.0965. For the same molecule, the SARS-CoV-2 infection rate in assay [2] is 94.5% (inactive).

Take `CCc1cccc2c3c([nH]c12)C(CC)(CC(=O)O)OCC3` (stereo unspecified) [etodolac] (10 µM): the morphology score in assay [1] was -0.0116. Besides, the SARS-CoV-2 infection rate in assay [2] was 115% (inactive).

For the molecule `C[C@@H]1CN([C@H]2CC[C@](C#N)(c3ccc(F)cc3)CC2)CC[C@]1(C(=O)O)c1ccccc1` [levocabastine] (10 µM), the morphology score in assay [1] is -0.0824. Moreover, in assay [2], the SARS-CoV-2 infection rate is 112% (inactive).

`N.N.[Cl][Pt][Cl]` [cisplatin] (10 µM) came in with a morphology score in assay [1] of 0.0556. For the same molecule, the SARS-CoV-2 infection rate in assay [2] was 111% (inactive).

The molecule `Cc1c(O)c(=O)n(-c2ccccc2)n1C` [4-hydroxy-phenazone] (10 µM) returned a morphology score in assay [1] of -0.0731. Besides, the SARS-CoV-2 infection rate in assay [2] was 116% (inactive).

`Oc1cc2c(cc1O)[C@H](Cc1cccc3ccccc13)NCC2` (10 µM) displayed a morphology score in assay [1] of -0.102. In addition, in assay [2], the SARS-CoV-2 infection rate is 119% (inactive).

For the molecule `CC1(C)C[C@@H]1C(=O)N/C(=C\CCCCSC[C@H](N)C(=O)O)C(=O)O` [Cilastatin Sodium] (10 µM), the morphology score in assay [1] came to 0.215. For the same molecule, the SARS-CoV-2 infection rate in assay [2] is 88.5% (inactive).
